Experimental findings from PubChem BioAssay AID2427 (National Center for Advancing Translational Sciences (NCATS), 2010) are described below.

The structures appear in SMILES notation. The source made the active and inactive calls.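 Rule for the calls: active = melting temperature shift above 3 C; inconclusive = shift above 1 C but not above 3 C; inactive = the rest.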

Sequence of 15-hydroxyprostaglandin dehydrogenase [NAD(+)] (Homo sapiens) (P15428 whole entry, looked up): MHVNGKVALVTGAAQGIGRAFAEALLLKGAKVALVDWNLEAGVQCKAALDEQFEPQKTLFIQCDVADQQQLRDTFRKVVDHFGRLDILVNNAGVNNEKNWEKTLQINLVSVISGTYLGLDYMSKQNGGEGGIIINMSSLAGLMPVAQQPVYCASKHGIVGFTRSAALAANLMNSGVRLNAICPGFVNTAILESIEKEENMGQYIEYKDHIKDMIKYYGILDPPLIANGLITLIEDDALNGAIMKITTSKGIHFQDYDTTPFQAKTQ

In the first experiment the target is 15-hydroxyprostaglandin dehydrogenase [NAD(+)] (Homo sapiens) (UniProt P15428). The experiment in a line: Thermal Shift Assay for Inhibitors of HPGD (15-Hydroxyprostaglandin Dehydrogenase). The following applies: Recombinant HPGD thermal shift, SYPRO orange DSF, at 250 µM, stronger effect = higher value. The protocol:
Assay Overview: Human 15-Hydroxyprostaglandin dehydrogenase (HPGD) catalyzes the inactivation of prostaglandin E2, and plays a major role in cancer biology by antagonizing the oncogenic potential of cyclooxygenase type 2 (COX2). Studies to assess the stability of human 15-PGDH in presence of compounds was performed as described (Niesen et al., 2007) with variations. References 1. Myung SJ, Rerko RM, Yan M, Platzer P, Guda K, Dotson A, Lawrence E, Dannenberg AJ, Lovgren AK, Luo G, Pretlow TP, Newman RA, Willis J, Dawson D, Markowitz SD. 15-Hydroxyprostaglandin dehydrogenase is an in vivo suppressor of colon tumorigenesis. Proc Natl Acad Sci U S A. 2006 Aug 8;103(32):12098-102. 2. Yan M, Rerko RM, Platzer P, Dawson D, Willis J, Tong M, Lawrence E, Lutterbaugh J, Lu S, Willson JK, Luo G, Hensold J, Tai HH, Wilson K, Markowitz SD. 15-Hydroxyprostaglandin dehydrogenase, a COX-2 oncogene antagonist, is a TGF-beta-induced suppressor of human gastrointestinal cancers. Proc Natl Acad Sci U S A. 2004 Dec 14;101(50):17468-73. 3. Yang L, Amann JM, Kikuchi T, Porta R, Guix M, Gonzalez A, Park KH, Billheimer D, Arteaga CL, Tai HH, Dubois R, Carbone DP, Johnson DH. Inhibition of Epidermal Growth Factor Receptor Signaling Elevates 15-Hydroxyprostaglandin Dehydrogenase in Non-Small-Cell Lung Cancer. Cancer Res. 2007 Jun 15;67(12):5587-5593. 4. Niesen FH, Berglund H, Vedadi M: The use of differential scanning fluorimetry to detect ligand interactions that promote protein stability. Nature protocols 2007; 2:2212-2221 NIH Chemical Genomics Center [NCGC] Structural Genomics Consortium [SGC]
HPGD was diluted to a final assay concentration of 1 uM in 100 mM Tris buffer, pH 8.0, containing 0.01% Tween-20 and 1:1000 SYPRO orange dye. The final assay volume is 10 ul, with or without 200 uM of either NAD+ or NADH. Compounds were added 1:5 from appropriate stock solutions in 10% (v/v) DMSO to comprise either 50 or 250 uM final concentrations. Heat denaturation curves were recorded using a RT-PCR instrument (Mx3005p, Agilent) applying a temperature gradient of 2 degree C/min. Analysis of the data was performed using DSF Analysis vers. 2.5 (ftp://ftp.sgc.ox.ac.uk/pub/biophysics) and Prism 5.0 (GraphPad Software, Inc.)
In the case of `O=C(c1ccc(N2C(=O)C3CC=C(Cl)CC3C2=O)cc1)N1CCCCC1` (stereo not given), the thermal shift (delta Tm) was 3 C (active).

Turning to `O=C(CCc1ccc(Oc2cc([N+](=O)[O-])cc([N+](=O)[O-])c2)cc1)N1CCCCC1`, the thermal shift (delta Tm) was 3.1 C (active).

`O=C(CSc1nc2ncc(Br)cc2[nH]1)c1cccc([N+](=O)[O-])c1`: the thermal shift (delta Tm) was 6.9 C (active).

With `Cc1ccccc1CSc1nc2ccccc2c(=O)[nH]1`, the thermal shift (delta Tm) was 6.1 C (active).

Regarding `COc1ccc(-c2cc(C(F)(F)F)n3nc(C(=O)N4CCCCC4)cc3n2)cc1OC`, the thermal shift (delta Tm) was 3.9 C (active).

Regarding `O=c1[nH]c(SCc2ccccc2Cl)nc2c1CCC2`, the thermal shift (delta Tm) is 9.2 C (active).

For `COc1ccc2cc(C(=O)N3CCCCCC3)sc(=O)c2c1OC`, the thermal shift (delta Tm) is 3.2 C (active).

Regarding `Cc1ccc(C)c(Cn2nnc3c(=O)[nH]c(C(=O)NCc4ccco4)nc32)c1`, the thermal shift (delta Tm) is 7.5 C (active).

Turning to `CC1CCCN(C(=O)c2ccc(COc3ccccc3Br)cc2)C1` (stereo not given), the thermal shift (delta Tm) was 3.8 C (active).

With `O=C(CSc1nc(-c2ccccc2)nn1C(=O)c1ccccc1)Nc1cccc([N+](=O)[O-])c1`, the thermal shift (delta Tm) is 4 C (active).

Consider `O=C(c1ccc2c(c1)OCO2)N1CCc2ccccc2C1`, for which the thermal shift (delta Tm) was 3.3 C (active).

`Cc1ccc(-c2n[nH]c(=S)n2/N=C/C=C\c2ccccc2[N+](=O)[O-])cc1`: the thermal shift (delta Tm) is 4.5 C (active).

As for `CCN(CC)C(=O)c1sc2nc(-c3cccs3)cc(-c3ccc(Cl)cc3)c2c1N`, the thermal shift (delta Tm) was 0.9 C (inactive).

In the case of `O=C(c1ccc(COc2ccccc2Br)cc1)N1CCCCC1`, the thermal shift (delta Tm) is 7.1 C (active).

Regarding `Cc1cc(-c2nnc3n2CCCCC3)c(C)n1-c1ccccc1`, the thermal shift (delta Tm) is 5 C (active).

Take `O=C(C1CCC(Cn2c(=S)[nH]c3ccccc3c2=O)CC1)N1CCOCC1` (stereo not given): the thermal shift (delta Tm) is 6 C (active).

On to `COc1ccc(OC)c(C(=O)c2ccc(C(=O)N3CCCCC3)cc2)c1`, for which the thermal shift (delta Tm) is 3 C (active).

As to `O=C(c1ccc2c(c1)OCCO2)N1CCCCC1`, the thermal shift (delta Tm) is 3.5 C (active).

On to `Fc1ccccc1CSc1nc2ncc(Br)cc2[nH]1`, for which the thermal shift (delta Tm) was 7.6 C (active).

Turning to `COCCNC(=O)c1nc2c(nnn2Cc2cc(C)ccc2C)c(=O)[nH]1`, the thermal shift (delta Tm) was 8.9 C (active).

Still in this experiment, the particulars now being: Recombinant HPGD thermal shift, SYPRO orange DSF, measured here: delta Tm with NADH cofactor, at 250 µM, stronger effect = higher value.
Take `O=C(c1ccc(N2C(=O)C3CC=C(Cl)CC3C2=O)cc1)N1CCCCC1` (stereo not given): the thermal shift (delta Tm) turned out to be 6.1 C.

Turning to `O=C(CCc1ccc(Oc2cc([N+](=O)[O-])cc([N+](=O)[O-])c2)cc1)N1CCCCC1`, the thermal shift (delta Tm) was found to be 7.9 C.

With `O=C(CSc1nc2ncc(Br)cc2[nH]1)c1cccc([N+](=O)[O-])c1`, the thermal shift (delta Tm) was found to be 1.7 C.

Consider `Cc1ccccc1CSc1nc2ccccc2c(=O)[nH]1`, for which the thermal shift (delta Tm) turned out to be 0.4 C.

For the compound `COc1ccc(-c2cc(C(F)(F)F)n3nc(C(=O)N4CCCCC4)cc3n2)cc1OC`, the thermal shift (delta Tm) came out at 9.6 C.

`O=c1[nH]c(SCc2ccccc2Cl)nc2c1CCC2`: the thermal shift (delta Tm) is 1.6 C.

On to `COc1ccc2cc(C(=O)N3CCCCCC3)sc(=O)c2c1OC`, for which the thermal shift (delta Tm) amounted to 7.8 C.

For the compound `Cc1ccc(C)c(Cn2nnc3c(=O)[nH]c(C(=O)NCc4ccco4)nc32)c1`, the thermal shift (delta Tm) came to 4.8 C.

`CC1CCCN(C(=O)c2ccc(COc3ccccc3Br)cc2)C1` (stereo not given): the thermal shift (delta Tm) was 10.6 C.

`O=C(CSc1nc(-c2ccccc2)nn1C(=O)c1ccccc1)Nc1cccc([N+](=O)[O-])c1`: the thermal shift (delta Tm) was -7.6 C.

Turning to `O=C(c1ccc2c(c1)OCO2)N1CCc2ccccc2C1`, the thermal shift (delta Tm) amounted to 4.4 C.

With `Cc1ccc(-c2n[nH]c(=S)n2/N=C/C=C\c2ccccc2[N+](=O)[O-])cc1`, the thermal shift (delta Tm) stood at 0.2 C.

On to `CCN(CC)C(=O)c1sc2nc(-c3cccs3)cc(-c3ccc(Cl)cc3)c2c1N`, for which the thermal shift (delta Tm) was 2.9 C.

As for `O=C(c1ccc(COc2ccccc2Br)cc1)N1CCCCC1`, the thermal shift (delta Tm) came to 10.6 C.

For the compound `Cc1cc(-c2nnc3n2CCCCC3)c(C)n1-c1ccccc1`, the thermal shift (delta Tm) was determined as 10.5 C.

Take `O=C(C1CCC(Cn2c(=S)[nH]c3ccccc3c2=O)CC1)N1CCOCC1` (stereo not given): the thermal shift (delta Tm) amounted to 3.9 C.

As for `COc1ccc(OC)c(C(=O)c2ccc(C(=O)N3CCCCC3)cc2)c1`, the thermal shift (delta Tm) amounted to 6.6 C.

In the case of `O=C(c1ccc2c(c1)OCCO2)N1CCCCC1`, the thermal shift (delta Tm) was 7.8 C.

As to `Fc1ccccc1CSc1nc2ncc(Br)cc2[nH]1`, the thermal shift (delta Tm) was 1.5 C.

On to `COCCNC(=O)c1nc2c(nnn2Cc2cc(C)ccc2C)c(=O)[nH]1`, for which the thermal shift (delta Tm) amounted to 6.6 C.
